# Measurements taken from the supplement of paper PMC8728848.
# This excerpt belongs to a sample that is enriched for the strongest signals.
# B1: Banana lectin (Musa acuminata) (protein)
# chain: MNGAIKVGAWGGNGGSAFDMGPAYRIISVKIFSGDVVDGVDVTFTYYGKTETRHYGGSGGTPHEIVLQEGEYLVGMAGEVANYHGAVVLGKLGFSTNKKAYGPFGNTGGTPFSLPIAAGKISGFFGRGGKFLDAIGVYLEPLEHHHHHH
# What was measured:
# Assay in all cases: glycan array binding signal (z-score within array); higher = stronger binding
# Conditions in all cases: glycan notation: IUPAC condensed, linker removed
# [1] = target: Fuc(a1-2)Gal(b1-3)GlcNAc(b1-2)Man(a1-3)[Fuc(a1-2)Gal(b1-3)GlcNAc(b1-2)Man(a1-6)]Man(b1-4)GlcNAc(b1-4)[Fuc(a1-6)]GlcNAc
# Method in brief: (§1)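 From the Consortium for Functional Glycomics database, 3228 arrays were curated, keeping only those whose protein sequence was available. Binding is given as a within-array Z-score averaged across arrays sharing a protein sequence and across linkers. Negative Z-scores can be read as non-binding.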
# [2] = target: Fuc(a1-2)Gal(b1-4)GlcNAc(b1-2)Man(a1-3)[Fuc(a1-2)Gal(b1-4)GlcNAc(b1-2)Man(a1-6)]Man(b1-4)GlcNAc(b1-4)[Fuc(a1-6)]GlcNAc
# Method in brief: as §1
# [3] = target: Fuc(a1-2)[Gal(a1-3)]Gal(b1-3)GlcNAc(b1-3)GalNAc
# Method in brief: as §1
# [4] = target: Fuc(a1-2)[Gal(a1-3)]Gal(b1-3)GlcNAc(b1-6)GalNAc
# Method in brief: as §1
# [5] = target: Fuc(a1-2)[Gal(a1-3)]Gal(b1-4)GlcNAc(b1-2)Man(a1-3)[Fuc(a1-2)[Gal(a1-3)]Gal(b1-4)GlcNAc(b1-2)Man(a1-6)]Man(b1-4)GlcNAc(b1-4)[Fuc(a1-6)]GlcNAc
# Method in brief: as §1
# [6] = target: Fuc(a1-2)[GalNAc(a1-3)]Gal(b1-3)GlcNAc(b1-3)GalNAc
# Method in brief: as §1
# [7] = target: Fuc(a1-2)[GalNAc(a1-3)]Gal(b1-4)GlcNAc(b1-3)[Fuc(a1-2)[GalNAc(a1-3)]Gal(b1-4)GlcNAc(b1-6)]GalNAc
# Method in brief: as §1
# [8] = target: Fuc(a1-3)[Gal(b1-4)]Glc6S
# Method in brief: as §1
# [9] = target: Fuc(a1-3)[Gal(b1-4)]GlcNAc(b1-3)GalNAc
# Method in brief: as §1
# [10] = target: Fuc(a1-3)[Gal3S(b1-4)]GlcNAc6S
# Method in brief: as §1
# [11] = target: Fuc(a1-3)[GalNAc(b1-4)]GlcNAc
# Method in brief: as §1
# [12] = target: Gal(a1-3)Gal(b1-3)GlcNAc(b1-2)Man
# Method in brief: as §1
# [13] = target: Gal(a1-3)Gal(b1-3)[Fuc(a1-4)]GlcNAc(b1-2)Man(a1-3)[Gal(a1-3)Gal(b1-3)[Fuc(a1-4)]GlcNAc(b1-2)Man(a1-6)]Man(b1-4)GlcNAc(b1-4)GlcNAc
# Method in brief: as §1
# [14] = target: Gal(a1-3)Gal(b1-4)[Fuc(a1-3)]GlcNAc
# Method in brief: as §1
# [15] = target: Gal(a1-4)Gal(b1-4)GlcNAc(b1-2)Man(a1-3)[Gal(a1-4)Gal(b1-4)GlcNAc(b1-2)Man(a1-6)]Man(b1-4)GlcNAc(b1-4)GlcNAc
# Method in brief: as §1
# [16] = target: Gal(b1-3)GlcNAc(a1-3)Gal(b1-4)GlcNAc
# Method in brief: as §1
# [17] = target: Gal(b1-3)GlcNAc(b1-2)[Gal(b1-3)GlcNAc(b1-6)]Man(a1-6)[Gal(b1-3)GlcNAc(b1-2)Man(a1-3)]Man(b1-4)GlcNAc(b1-4)GlcNAc
# Method in brief: as §1
# [18] = target: Gal(b1-3)GlcNAc(b1-3)Gal(b1-4)GlcNAc
# Method in brief: as §1
# [19] = target: Gal(b1-3)GlcNAc(b1-3)Gal(b1-4)[Fuc(a1-3)]GlcNAc
# Method in brief: as §1
# [20] = target: Gal(b1-3)GlcNAc(b1-3)Gal(b1-4)[Fuc(a1-3)]GlcNAc(b1-6)[Gal(b1-3)GlcNAc(b1-3)]Gal(b1-4)Glc
# Method in brief: as §1
# [21] = target: Gal(b1-3)GlcNAc(b1-6)[Gal(b1-3)]GalNAc
# Method in brief: as §1
# [22] = target: Gal(b1-4)GlcNAc(b1-3)Gal(b1-4)Glc
# Method in brief: as §1
# [23] = target: Gal(b1-4)GlcNAc(b1-3)Gal(b1-4)GlcNAc(b1-3)Gal(b1-4)GlcNAc(b1-3)Gal(b1-4)GlcNAc(b1-2)Man(a1-3)[Gal(b1-4)GlcNAc(b1-3)Gal(b1-4)GlcNAc(b1-3)Gal(b1-4)GlcNAc(b1-3)Gal(b1-4)GlcNAc(b1-2)Man(a1-6)]Man(b1-4)GlcNAc(b1-4)[Fuc(a1-6)]GlcNAc
# Method in brief: as §1
# Gal6S(b1-3)GlcNAc = target: Gal6S(b1-3)GlcNAc
# Method in brief: as §1
# GalNAc(a1-3)GalNAc = target: GalNAc(a1-3)GalNAc
# Method in brief: as §1
# [24] = target: Glc(a1-2)Glc(a1-3)Glc(a1-3)Man(a1-2)Man(a1-2)Man(a1-3)[Man(a1-2)Man(a1-3)[Man(a1-2)Man(a1-6)]Man(a1-6)]Man(b1-4)GlcNAc
# Method in brief: as §1
# [25] = target: GlcA(b1-3)GlcNAc(b1-4)GlcA(b1-3)GlcNAc(b1-4)GlcA(b1-3)GlcNAc(b1-4)GlcA(b1-3)GlcNAc(b1-4)GlcA(b1-3)GlcNAc(b1-4)GlcA(b1-3)GlcNAc(b1-4)GlcA(b1-3)GlcNAc(b1-4)GlcA(b1-3)GlcNAc
# Method in brief: as §1
# [26] = target: GlcNAc(a1-3)Gal(b1-4)GlcNAc
# Method in brief: as §1
# [27] = target: GlcNAc(b1-2)Man(a1-3)[GlcNAc(b1-2)Man(a1-6)]Man(b1-4)GlcNAc(b1-4)GlcNAc
# Method in brief: as §1
# [28] = target: GlcNAc(b1-2)Man(a1-3)[Man(a1-3)[Man(a1-6)]Man(a1-6)][GlcNAc(b1-4)]Man(b1-4)GlcNAc(b1-4)GlcNAc
# Method in brief: as §1
binder,measurement,setting,value
B1,glycan array binding signal (z-score),[1],0.041
same,glycan array binding signal (z-score),[2],0.084
same,glycan array binding signal (z-score),[3],-0.22
same,glycan array binding signal (z-score),[4],-0.374
same,glycan array binding signal (z-score),[5],0.595
same,glycan array binding signal (z-score),[6],-0.215
same,glycan array binding signal (z-score),[7],-0.173
same,glycan array binding signal (z-score),[8],-0.211
same,glycan array binding signal (z-score),[9],-0.268
same,glycan array binding signal (z-score),[10],-0.212
same,glycan array binding signal (z-score),[11],-0.132
same,glycan array binding signal (z-score),[12],-0.189
same,glycan array binding signal (z-score),[13],0.245
same,glycan array binding signal (z-score),[14],-0.222
same,glycan array binding signal (z-score),[15],-0.174
same,glycan array binding signal (z-score),[16],3.29
same,glycan array binding signal (z-score),[17],0.504
same,glycan array binding signal (z-score),[18],-0.264
same,glycan array binding signal (z-score),[19],-0.216
same,glycan array binding signal (z-score),[20],-0.216
same,glycan array binding signal (z-score),[21],0.054
same,glycan array binding signal (z-score),[22],-0.22
same,glycan array binding signal (z-score),[23],-0.154
same,glycan array binding signal (z-score),Gal6S(b1-3)GlcNAc,-0.197
same,glycan array binding signal (z-score),GalNAc(a1-3)GalNAc,-0.213
same,glycan array binding signal (z-score),[24],1.56
same,glycan array binding signal (z-score),[25],-0.99
same,glycan array binding signal (z-score),[26],0.842
same,glycan array binding signal (z-score),[27],0.105
same,glycan array binding signal (z-score),[28],-0.039
